TEAD-YAP inh – TEAD-YAP interaction inhibition; HEK-TIYL cells, TEAD-Gal4/YAP UAS-luciferase luminescence; inhibition, % at 9.12 µM; 640,000 compounds, 1.4% hits; AID 1259422; in the data active = inhibition above about 32%;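 also: 0% = median of test compound wells and 100% = reference inhibitor wells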
MITF inh – inhibitors of human MITF; 650,000 compounds, 0.91% hits; inhibition, % at 2.6 µM; O75030; AlphaScreen MITF homodimerization, bead proximity signal; AID 1259374; in the data active = inhibition above about 50%;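 also: 0% = vehicle wells with protein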
GPR151 activ – activates the human receptor GPR151; Q8TDV0; PathHunter beta-arrestin GPR151 cells, luminescence; activation, % at 11.2 µM; 650,000 compounds, 1% hits; AID 1508602; in the data active = activation above about 4.9%;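 also: 0% = median of compound wells and 100% = cells with positive control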
Target sequence (Q8TDV0 whole entry, looked up): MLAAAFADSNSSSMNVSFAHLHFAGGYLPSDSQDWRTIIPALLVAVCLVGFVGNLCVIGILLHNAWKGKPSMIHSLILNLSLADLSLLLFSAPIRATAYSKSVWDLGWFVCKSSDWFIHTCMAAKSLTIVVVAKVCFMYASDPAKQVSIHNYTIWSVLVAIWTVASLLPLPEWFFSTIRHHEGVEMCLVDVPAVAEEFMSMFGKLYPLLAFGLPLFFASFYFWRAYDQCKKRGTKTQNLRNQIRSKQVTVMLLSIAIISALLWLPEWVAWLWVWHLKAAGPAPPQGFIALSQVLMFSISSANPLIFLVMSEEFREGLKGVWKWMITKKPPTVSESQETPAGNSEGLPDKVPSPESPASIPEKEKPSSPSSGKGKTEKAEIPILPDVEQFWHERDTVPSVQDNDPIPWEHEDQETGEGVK
FBW7 act – human FBW7 E3 ligase activation, primary screen; AlphaScreen FBW7–phospho-cyclin E peptide binding, activator screen; Q969H0; normalized activity (activation), % at 26.1 µM; 650,000 compounds, 0.13% hits; in the data active = normalized activity above about 1.9%;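 also: purified mutant Fbw7 with reduced substrate affinity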
Starred values were filed as active, the others as inactive; . = no result shown. In the library only some 3.4% were active in any assay of this set; here they are far more common.

SMILES | TEAD-YAP inh | MITF inh | GPR151 activ | FBW7 act
CCSc1ccc(SC(CC(=O)c2ccccc2)c2cccc([N+](=O)[O-])c2)s1 (configuration not stated) | 2.4 | 15.5 | 0.4 | 0.1
Cc1ccc(S(=O)(=O)N2CCN(c3ccc(C(N)=O)cc3[N+](=O)[O-])CC2)cc1 | 37.2* | -1.1 | 3.9 | -0.1
CC1CCCCN1CCCNc1nc2ccccc2c2nc(-c3cccnc3)nn12 (configuration not stated) | 50.2* | 17.9 | -0.3 | 0.5
O=C(CN1CCCCC1)N1N=C(c2c(-c3ccccc3)c3cc(Cl)ccc3[nH]c2=O)CC1c1ccccc1Cl (configuration not stated) | -2.5 | 11.2 | -1.0 | 0.4
CC(=O)Nc1nc(-c2ccc(Cl)cc2Cl)cs1 | 50.0* | -4.0 | 1.4 | 0.1
Cc1ncc2c(NCCN(C)C)nc3ccccc3n12 | 45.7* | 10.7 | 0.8 | 0.1
Cc1nc(CN2C(=O)C(C)Oc3ccc([N+](=O)[O-])cc32)cs1 (configuration not stated) | 0.1 | 21.8 | -1.0 | -0.2
CC(=O)N(C)C1=C(N2CCCC2)C(=O)c2ccccc2C1=O | 94.0* | -9.0 | -4.4 | -0.2
C=CCc1ccc(OCCCNC(C)CC)c(OC)c1 (configuration not stated) | 12.0 | 13.1 | 1.2 | -0.2
COC(=O)c1c(Cl)nc(Cl)c([N+](=O)[O-])c1Cl | -0.7 | 9.7 | 0.0 | -0.1
NC1=NC(=O)/C(=C/C=C/c2ccc([N+](=O)[O-])o2)S1 | 35.1* | 97.8* | 0.1 | -0.2
COc1ccccc1C(=O)Nc1ccc2nc(SCC(=O)NCc3ccccc3)sc2c1 | 52.4* | 1.4 | 0.9 | 0.0
COc1cc2nc(Nc3ccnn3C)nc(Nc3cc(OC)c(OC)c(OC)c3)c2cc1OC | 63.5* | 8.3 | 1.3 | 0.0
CCc1cc2c(cc3c(=O)n(CC(=O)N4CC(C)CC(C)C4)ncn32)s1 (configuration not stated) | 6.7 | -0.2 | -0.2 | 0.6
COc1ccccc1C(=O)NC(=S)Nc1ccc(N(C)C)cc1 | -61.0 | -0.8 | -1.0 | -0.1
CCN(CC)CCCCCCNc1cc(OC)cc2c(C)ccnc12 | . | . | -2.1 | .
COc1ccc2nc(Nc3nc(-c4cccnc4)cs3)sc2c1 | 3.8 | 14.3 | 0.0 | -0.1
COc1cc(OC)cc(C(=O)N/N=C(\C)CC(=O)Nc2cccc(C)c2C)c1 | 49.9* | -8.3 | 2.3 | 0.0
CCN(CC)CCCN(Cc1ccco1)C(=S)Nc1ccc(OC)cc1 | -13.4 | -3.6 | -0.4 | 0.0
Oc1cccc(C(c2ccc3cccnc3c2O)N2CCCC2)c1 (configuration not stated) | 18.5 | 39.3 | 0.5 | -1.3
CC(=O)Nc1cccc(-c2cnn3c(NCCc4ccccn4)ccnc23)c1 | -47.9 | -3.2 | -0.2 | -0.1
Cc1ccc(C(=O)N/N=C\c2cccc(OC(=O)c3ccco3)c2)cn1 | 1.2 | -9.3 | 1.7 | 2.2*
COc1ccc(CCNc2cc(-c3ccccc3)ncn2)cc1 | -4.6 | 4.9 | -0.1 | 1.9*
Cc1ccc(C(=O)Cn2c(C(=O)O)cc3ccccc32)cc1 | 3.5 | -2.2 | 1.3 | -0.1
Cc1ccc(OCCn2cc(C(=S)N3CCCC3)c3ccccc32)cc1C | 52.5* | 13.8 | -0.3 | -0.2
SMILES | TEAD-YAP inh | MITF inh | GPR151 activ | FBW7 act
COC(=O)/C=C1\S/C(=N\N=C\c2ccc(Cl)cc2)NC1=O | 6.3 | 12.4 | -1.1 | 0.1
Cc1ccc(C(=O)Nc2cccc(O)c2)cc1 | 82.0* | 11.4 | -9.1 | 0.3
CCC(C(=O)NCc1cccc(OC)c1)n1nc(C)n2c(cc3sccc32)c1=O (configuration not stated) | -3.7 | 7.3 | -0.1 | 0.3
CC(C)CNC(=O)c1cccc(NC(=O)CSCc2ccccc2)c1 | -0.3 | 21.9 | -0.2 | 0.1
C=CCn1c(-c2ccc(Cl)cc2)cnc1SCC(=O)Nc1sccc1C(N)=O | 33.6* | 1.3 | 0.0 | -0.1
COc1cccc(Cn2c(NCCO)nc3c2c(=O)n(C)c(=O)n3C)c1 | 39.5* | 9.7 | -0.1 | 0.0
CCN(CC)S(=O)(=O)c1ccc(N/N=C/c2ccc(OC)c(O)c2)c([N+](=O)[O-])c1 | -10.8 | -7.8 | 0.3 | 0.0
COc1ccc(NC(=O)COc2ccccc2C(C)(C)C)cc1OC | 43.1* | 6.6 | 2.6 | 0.1
CC1CCCCN1CC(=O)Nc1ccccc1C(N)=O (configuration not stated) | -1.3 | -11.8 | 1.5 | 0.1
CCOc1ccccc1N1CC(O)=C(c2nc3ccccc3[nH]2)C1=N | 54.3* | 8.5 | -0.4 | 0.1
Cc1ccccc1OC(=O)c1cc2ccccc2oc1=O | -12.7 | -2.7 | 2.6 | -0.1

Screening data: PubChem, The Scripps Research Institute Molecular Screening Center
